From PubChem BioAssay (Tox21)
Results filed as inconclusive are left out. Activity calls are given as the source filed them. The call rests on the fitted dose curve; in most records, active means well fitted curve in the direction sought with a large enough effect in the signal ratio in the repeat runs (not every such curve was filed as active); inconclusive means weak or mixed curves, or a change in a side signal; inactive means no such curve, though single readings can be large or run the other way; the % refers to the signal ratio.

Assay: qHTS assay to identify small molecule agonists of the NFkB signaling pathway (AID 1159509)
Conditions: NFkB-bla ME-180 cells, beta-lactamase FRET ratio, 5 h; series mostly up to 61 µM
Source text: National Center for Advancing Translational Sciences [NCATS]
NIH Chemical Genomics Center [NCGC]
U.S. Environmental Protection Agency [EPA]
National Institutes of Environmental Health Sciences [NIEHS]
National Toxicology Program [NTP]
U.S. Food and Drug Administration [FDA]
Transcription factors and their stimulated target gene expression play pivotal roles across many cellular processes including responses to environmental stimuli. Proper regulation of associated pathways is critical to maintain cell health and function. Constitutive activation of transcription factor pathways has been implicated in tumors as it may block cellular functions such as apoptosis and lead to invasion and metastasis. One important transcription factor that stimulates gene expression in response to cytokines, UV radiation, and other stimuli is nuclear factor-kappa B (NFkB). To measure activation of the NFkB pathway, the CellSensor NFkB-bla ME-180 cell line (Life Technologies, Carlsbad, CA) that stably expresses beta-lactamase reporter gene under the regulation of a NF-kB response element was used. This assay allows measurement of the NFkB pathway activity induced by compounds in a ME-180 cell line. This system quantitates NF-kB activity using a FRET-based assay system where beta-lactamase expression disrupts FRET, allowing for fluorescent measurement of activity. This cell line has been used to screen the Tox21 10K compound library and to identify compounds that induce the NFkB pathway activity.
Tox21 Assay Protocol Summary:
NFkB-bla ME-180 cells were dispensed at 2,000 cells/6 uL of assay medium per well into black wall/clear-bottom 1536-well plates using a Multidrop Combi (ThermoFisher Scientific, Waltham, MA) dispenser. After the assay plates were incubated at 37 C and 5% CO2 for an overnight, 23 nL of compounds dissolved in DMSO, positive controls or DMSO only was transferred to the assay plate by a Pintool station (Kalypsys, San Diego, CA). The assay plates were incubated at 37 C and 5% CO2 for 5 hr. One uL of LiveBLAzer B/G FRET substrate (Life Technologies) was added using a Flying Reagent Dispenser (Aurora Discovery, San Diego, CA) and the plates were incubated at room temperature for 1.5 hr. Fluorescence intensity (405 nm excitation, 460 nm and 530 nm emissions) was measured using an Envision plate reader (PerkinElmer, Shelton, CT).
With `O=[N+]([O-])c1c(Cl)c(Cl)c(Cl)c(Cl)c1Cl` the outcome was “inactive”. With `CC(C)NC(C)C` the outcome was “inactive”. With `C=CCc1ccc2c(c1)OCO2` the outcome was “inactive”. For `CNC(=O)Oc1cccc2c1OC(C)(C)O2`, the outcome was “inactive”. With `O=S(=O)(Oc1ccc(Cl)cc1)c1ccc(Cl)cc1` the outcome was “inactive”. With `CN(C)c1ccc(C(=O)c2ccc(N(C)C)cc2)cc1` the outcome was “inactive”. With `CCCCCCCCC(=O)NCc1ccc(O)c(OC)c1` the outcome was “inactive”. For `COc1ccc(C(CN(C)C)C2(O)CCCCC2)cc1` (stereo not given), the outcome was “inactive”. In the case of `O=C(O)CC[N+](=O)[O-]`, the outcome is reported as “inactive”. In the case of `CCN(CC)C(=O)SCc1ccc(Cl)cc1`, the outcome is reported as “inactive”. For `O=Cc1ccco1`, the outcome was “inactive”. For `O=C(CCl)c1ccccc1`, the outcome was “inactive”. In the case of `CCC(C)(C)c1ccc(O)cc1`, the outcome is reported as “inactive”. For `Cc1ccc2c(c1N)C(=O)c1ccccc1C2=O`, the outcome was “inactive”. With `c1ccc(-c2cccc(-c3ccccc3)c2)cc1` the outcome was “inactive”. In the case of `CCN(CC)C(=O)/C(Cl)=C(\C)OP(=O)(OC)OC`, the outcome is reported as “inactive”. In the case of `CC(C)(c1cc(Cl)c(O)c(Cl)c1)c1cc(Cl)c(O)c(Cl)c1`, the outcome is reported as “inactive”. For `Nc1ccc(Cl)cc1N`, the outcome was “inactive”. For `CCCCCc1cc(O)cc(O)c1`, the outcome was “inactive”. In the case of `CNC(=O)N(C)c1nnc(C(C)(C)C)s1`, the outcome is reported as “inactive”. For `Nc1cccnc1`, the outcome was “inactive”. For `CC(O)CCO` (stereo not given), the outcome was “inactive”. With `CCCCNC(=O)n1c(NC(=O)OC)nc2ccccc21` the outcome was “inactive”. For `CCc1cccc(CC)c1N(COC)C(=O)CCl`, the outcome was “inactive”. For `NNC(N)=S`, the outcome was “inactive”. For `C=CCN(CC=C)C(=O)C(Cl)Cl`, the outcome was “inactive”. For `Nn1cnnc1`, the outcome was “inactive”. With `Brc1ccc(Oc2cc(Br)c(Br)cc2Br)c(Br)c1` the outcome was “inactive”. For `C=CC(=O)OCCO`, the outcome was “inactive”. For `CC(C)(OOC(C)(C)c1ccccc1)c1ccccc1`, the outcome was “inactive”. With `c1nc[nH]n1` the outcome was “inactive”. For `Cc1cc(C)cc(C)c1`, the outcome was “inactive”. In the case of `N[C@@H](Cc1ccc(N(CCCl)CCCl)cc1)C(=O)O`, the outcome is reported as “inactive”. With `c1ccc(N=Nc2ccccc2)cc1` the outcome was “inactive”. In the case of `c1ccc(P(c2ccccc2)c2ccccc2)cc1`, the outcome is reported as “inactive”. For `CCCCCCOC(=O)c1ccccc1C(=O)OCCCCCC`, the outcome was “inactive”. With `O=P(Oc1ccccc1)(Oc1ccccc1)Oc1ccccc1` the outcome was “inactive”. In the case of `CCC(=O)O[C@H]1CC[C@H]2[C@@H]3CCC4=CC(=O)CC[C@]4(C)[C@H]3CC[C@]12C`, the outcome is reported as “inactive”. With `CN(C)C(=O)Nc1ccc(Cl)cc1` the outcome was “inactive”. For `C[C@]12CCC(=O)C(O)=C1CC[C@@H]1[C@@H]2CC[C@]2(C)C(=O)CC[C@@H]12`, the outcome was “inactive”.
